These results are taken from PubChem BioAssay AID489017 (The Scripps Research Institute Molecular Screening Center, 2010).

The assay concerns Imidazoline I2 Central. Briefly: receptor, enzyme and CYP inhibition profiling – biochemical, Ricerca HitProfilingScreen, CYP450, selectivity assay for S1P4 antagonist project, profiling panel (AID 489017). The note with it: Ricerca receptor/enzyme binding panel plus CYP450, at 10 µM, stronger effect = higher value.

The source made the active and inactive calls. How the calls were made is not given here.

For orientation: inhibition means the drop in the measured response relative to a control, in per cent. With `CCc1cccc(CC)c1NC(=O)c1ccc(-c2cc(Cl)ccc2Cl)o1`, the inhibition is 8% (inactive).
